Experimental data published in PubChem BioAssay AID1159580 (chemical genetic matrix, 2015).
Several values for one entry are separate records, joined by “and”; a condition that tells them apart may be missing. Equal values may be shown once. About 2,000 (36%) of roughly 5,500 compounds were called active. Roughly 18% stayed inconclusive and do not appear here. Cut-off read from the data, not from the text of the source: active = normalized growth mostly below about 0.91 (no sharp cut-off); inconclusive = no clear call, values can overlap the other calls; inactive = mostly above about 0.92. Some of the results follow.

Assay: chemical genetic growth profiling, strain panel (AID 1159580);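 note: tested at 20 µM; growth read once vehicle control cultures reached saturation at 30 °C; 1 = growth at the plate median or of vehicle wells; lower values mean less growth of the strain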
Settings: S. cerevisiae deletion strains, growth OD

Measured: normalized growth

O=C(O)CCCc1ccc(N(CCCl)CCCl)cc1
inactive: locus YAL021C, strain ccr4, hits give low values 0.929 | locus YAL026C, strain drs2, hits give low values 0.965 | locus YAL030W, strain snc1, hits give low values 0.971 | locus YAL040C, strain CLN3, hits give low values 1.1 | locus YBL061C, strain skt5, hits give low values 0.985 | locus YBR009C, strain hhf1, hits give low values 1 | locus YBR021W, strain FUR4, hits give low values 1.01 | locus YBR023C, strain chs3, hits give low values 0.957 | locus YBR171W, strain sec66, hits give low values 0.983 | locus YBR229C, strain ROT2, hits give low values 0.95 | locus YBR231C, strain swc5, hits give low values 0.997 | locus YBR279W, strain paf1, hits give low values 0.955 | locus YCL011C, strain gbp2, hits give low values 0.959 | locus YCL016C, strain dcc1, hits give low values 0.931 | locus YCL029C, strain bik1, hits give low values 0.989 | locus YCL061C, strain MRC1, hits give low values 0.986 | locus YCL069W, strain vba3, hits give low values 0.977 | locus YCR088W, strain abp1, hits give low values 0.984 | locus YDL005C, strain med2, hits give low values 0.997 | locus YDL035C, strain GPR1, hits give low values 0.974 | locus YDL040C, strain nat1, hits give low values 0.979 | locus YDL074C, strain BRE1, hits give low values 1 | locus YDL101C, strain DUN1, hits give low values 0.986 | locus YDL185W, strain tfp1, hits give low values 0.973 | locus YDL192W, strain arf1, hits give low values 0.984 | locus YDR001C, strain nth1, hits give low values 0.973 | locus YDR069C, strain doa4, hits give low values 0.955 | locus YDR101C, strain arx1, hits give low values 0.991 | locus YDR137W, strain rgp1, hits give low values 0.943 | locus YDR150W, strain NUM1, hits give low values 0.989 | locus YDR159W, strain sac3, hits give low values 1.01 | locus YDR162C, strain NBP2, hits give low values 0.947 | locus YDR195W, strain ref2 0.959 | locus YDR297W, strain sur2, hits give low values 0.986 | locus YDR318W, strain mcm21, hits give low values 0.999 | locus YDR334W, strain swr1, hits give low values 0.969 | locus YDR335W, strain msn5, hits give low values 0.967 | locus YDR363W, strain ESC2, hits give low values 1 | locus YDR388W, hits give low values 0.985 | locus YDR392W, strain spt3, hits give low values 0.881 | locus YDR502C, strain sam2, hits give low values 1 | locus YEL003W, strain gim4, hits give low values 0.988 | locus YEL037C, strain rad23, hits give low values 0.97 | locus YEL061C, strain CIN8 (second series), hits give low values 0.966 | locus YEL061C, strain CIN8, hits give low values 0.991 | locus YER002W, strain NOP16, hits give low values 1.02 | locus YER015W, strain faa2, hits give low values 0.973 | locus YER016W, strain bim1, hits give low values 0.986 | locus YER110C, hits give low values 0.983 | locus YER111C, strain swi4, hits give low values 0.978 | locus YER155C, strain BEM2 (second series), hits give low values 1.01 | locus YER155C, strain BEM2, hits give low values 0.991 | locus YER167W, strain BCK2, hits give low values 0.99 | locus YFR010W, strain ubp6, hits give low values 1 | locus YGL078C, strain dbp3, hits give low values 0.952 | locus YGL086W, strain mad1, hits give low values 0.932 | locus YGL167C, strain pmr1, hits give low values 0.978 | locus YGL173C, strain kem1, hits give low values 0.999 | locus YGL227W, strain vid30, hits give low values 0.955 | locus YGL240W, strain doc1, hits give low values 0.97 | locus YGL248W, strain PDE1, hits give low values 1 | locus YGL253W, strain hxk2, hits give low values 0.925 | locus YGR135W, strain pre9, hits give low values 1.04 | locus YGR252W, strain gcn5, hits give low values 1.07 | locus YHR013C, strain ard1, hits give low values 0.956 | locus YHR027C, strain rpn1, hits give low values 0.977 | locus YHR030C, strain SLT2, hits give low values 0.982 and 0.856 | locus YHR079C, strain IRE1 (second series), hits give low values 0.996 | locus YHR079C, strain IRE1, hits give low values 0.876 | locus YHR094C, strain hxt1, hits give low values 0.983 | locus YHR129C, strain ARP1, hits give low values 0.988 | locus YHR142W, strain chs7, hits give low values 0.949 | locus YHR200W, strain rpn10, hits give low values 0.981 | locus YIL066C, strain RNR3, hits give low values 0.967 | locus YIL073C, strain SPO22, hits give low values 1.02 | locus YIL125W, strain kgd1, hits give low values 0.95 | locus YIR030C, strain dcg1, hits give low values 0.983 | locus YJL092W, strain hpr5, hits give low values 0.967 | locus YJL095W, strain BCK1 (second series), hits give low values 0.974 | locus YJL095W, strain BCK1, hits give low values 1.06 and 0.888 | locus YJL115W, strain asf1, hits give low values 0.952 | locus YJL129C, strain trk1, hits give low values 0.927 | locus YJL134W, strain LCB3, hits give low values 0.983 | locus YJL154C, strain vps35, hits give low values 0.972 | locus YJL164C, strain tpk1, hits give low values 0.988 | locus YJL166W, strain qcr8, hits give low values 1 | locus YJL168C, strain set2, hits give low values 0.984 | locus YJL187C, strain SWE1 (second series), hits give low values 1 | locus YJR043C, strain POL32, hits give low values 0.963 | locus YJR066W, strain TOR1, hits give low values 0.967 | locus YJR075W, strain HOC1, hits give low values 1.02 and 0.993
